Bioassay records: PubChem, National Center for Advancing Translational Sciences (NCATS)
Only some compounds are listed: those with a hit (about 2.3% of all), similar ones and a draw of the others.
Pol beta inh – blocks human DNA polymerase beta activity; P06746; Pol beta primer extension/strand displacement, fluorescence kinetic; Potency, µM (series often up to 114 µM), for inactives: at the highest dose activity change, negative = inhibition, most hits filed as inhibitors; 340,000 compounds, 1.3% hits; AID 485314; note: % is set by controls: 0 for no effect and ±100 for the full control effect
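Pol beta (10 nM) and compounds were preincubated 15 min at room temperature, then 50 nM substrate (final) started primer extension/strand displacement. Reads were taken at 0 and 10 min; concentration-response data were fitted to a four-parameter Hill equation.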
POLI inh – blocks human DNA polymerase iota activity. Q9UNA4. Pol iota fluorescent replication assay, 10 min. Potency, µM (top dose mostly 115 µM), for inactives: at the highest dose activity, negative = inhibition, most hits filed as inhibitors. 390,000 compounds, 1% hits. AID 588590
Target sequence (Q9UNA4 whole entry, looked up): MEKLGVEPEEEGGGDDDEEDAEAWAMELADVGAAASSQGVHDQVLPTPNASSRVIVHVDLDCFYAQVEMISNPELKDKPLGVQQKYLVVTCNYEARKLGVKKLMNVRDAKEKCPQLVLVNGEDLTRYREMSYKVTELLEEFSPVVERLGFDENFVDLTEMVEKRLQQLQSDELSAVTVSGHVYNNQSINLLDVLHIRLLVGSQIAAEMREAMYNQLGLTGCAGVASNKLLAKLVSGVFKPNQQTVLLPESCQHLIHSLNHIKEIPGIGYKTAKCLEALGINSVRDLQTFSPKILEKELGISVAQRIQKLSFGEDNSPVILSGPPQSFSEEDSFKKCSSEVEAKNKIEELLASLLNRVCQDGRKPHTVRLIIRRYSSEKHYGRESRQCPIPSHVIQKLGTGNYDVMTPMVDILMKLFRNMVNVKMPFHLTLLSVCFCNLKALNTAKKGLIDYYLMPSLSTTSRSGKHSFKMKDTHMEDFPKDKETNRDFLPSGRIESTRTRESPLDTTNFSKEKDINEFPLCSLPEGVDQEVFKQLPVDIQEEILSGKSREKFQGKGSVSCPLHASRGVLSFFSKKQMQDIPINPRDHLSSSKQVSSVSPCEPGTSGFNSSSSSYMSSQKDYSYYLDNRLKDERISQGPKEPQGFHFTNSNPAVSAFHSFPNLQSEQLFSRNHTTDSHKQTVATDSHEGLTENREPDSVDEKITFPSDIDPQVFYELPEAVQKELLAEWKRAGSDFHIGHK
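Pol iota at 10 nM preincubated 15 min with compounds at room temperature; reaction started with fluorescent substrate, 50 nM final. Fluorescence read kinetically at 0 and 10 min; buffer-only wells as negative control.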
Pol eta inh – DNA polymerase eta (human) inhibition. Potency, µM (series often up to 114 µM), for the others: at the highest dose activity change, negative = inhibition, most hits filed as inhibitors. 390,000 compounds, 1.2% hits. Q9Y253. recombinant Pol eta, fluorescent DNA replication assay; note: % is set by controls: 0 for no effect and ±100 for the full control effect
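Pol eta (10 nM) was preincubated with compounds for 15 min at room temperature, after which fluorescent replication substrate (50 nM final) was added to start the reaction. Fluorescence was read kinetically at 0 and 10 min.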
POLK inh – inhibitors of human DNA polymerase kappa | purified Pol kappa, fluorescent DNA synthesis assay, 10 min | Potency, µM (top dose mostly 107 µM), for inactives: top-dose activity, negative = inhibition, hits mostly inhibitors | 400,000 compounds, 0.53% hits | AID 588579; note: % is set by controls: 0 for no effect and ±100 for the full control effect
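Kinetic fluorescence readout at 0 and 10 min followed reaction start with substrate at 50 nM final. Beforehand, enzyme (10 nM Pol kappa) stood 15 min with compound at room temperature; buffer-only wells were negative controls.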
WRN inhibitor – inhibitors of human WRN helicase; AID 651768; Q14191; Potency, µM (top dose mostly 114 µM), for inactives: at the highest dose activity change, negative = inhibition, usual class: inhibitors; 360,000 compounds, 0.46% hits; WRN helicase unwinding, fluorescent forked duplex, kinetic; note: % is set by controls: 0 for no effect and ±100 for the full control effect; nearly all actives have a fitted effect of over 55% in size
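Kinetic fluorescence helicase assay: unwinding of a quenched forked DNA duplex (100 nM final) with 2 mM ATP final raises red fluorescence (525/598 nm). Compounds sat 15 min at room temperature with 20 nM WRN beforehand.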
* hit, by the source's call; ? = inconclusive; · = not tested or not shown; ! = a repeat was not active; [ ] = another dose, or the depositor's remark. Calls come from the whole dose curve; as a rule, active = well fitted curve in the direction sought with a large enough effect; inconclusive = small, poorly fitted or top-dose-only effect, or another doubt; inactive = no such curve, though single readings can be large; an effect the other way counts as inactive or inconclusive. Potency is the fitted concentration of half-maximal effect.

SMILES | Pol beta inh | POLI inh | Pol eta inh | POLK inh | WRN inhibitor
S=c1[nH]nc(-c2ccccc2)n1/N=C/c1cccc(Br)c1 | 1.9% | 100.3% | 2.3% | -1.3% | -7.7%
CN(C)c1cccc2c1C(=O)c1ccccc1C2=O | 7.8% | 10.7% | -16.9% | -12.2% | -27.0%
Clc1ccc[n+](CCCCC[n+]2cccc(Cl)c2)c1 | · | -16.2% | · | 9.7% | ·
Cc1ccc(C(=O)Nc2cccc(C(F)(F)F)c2)cc1NC(=O)c1nccn1C | 39.8µM* | ? | 11.6% | -19.9% | -5.2%
O=C(NCc1ccco1)c1cc(-c2cccs2)nc2ccccc12 | 5.1% | -2.0% | ? | -9.8% | -35.4%
Nc1ccc(O)c([N+](=O)[O-])c1 | · | 79.4µM* | -12.7% | -23.7% | -5.2%
Cc1cc(C)nc(NS(=O)(=O)c2ccc(N/C=C\C(=O)c3ccc(Cl)cc3)cc2)n1 | ? | ? | -18.1% | -6.1% | -18.2%
COc1ccc(NC(=O)c2cc(-c3ccccc3Cl)on2)cc1OC | 16.1% | 79.4µM* | -4.3% | ? | -23.4%
O=S(=O)(c1ccccc1Cl)N1CCN(c2nc(-c3ccccc3)nc3ccccc23)CC1 | · | -6.2% | · | 1.2% | ·
CC(C)C[C@@H](CN=[N+]=[N-])N1CCN(CCc2ccccc2)CCC1=O | · | 28.7% | · | -12.0% | ·
CC1=C([N+](=O)[O-])C(c2ccc(O)c(O)c2)NC(=O)N1 (stereo unspecified) | 8.4% | 79.4µM* | -8.5% | -33.2% | -5.3%
CCCCCCCCCC[n+]1cccc2cc(Br)ccc21 | · | -5.7% | · | -36.3% | ·
Cc1ccc(C2C(C#N)=C(N)SC(N)=C2C#N)c(C)c1 | -7.4% | 25.1µM* | 9.0% | -7.5% | -31.7%
CCOc1ccc(CNC(=O)C2CCN(C(=O)c3ccc(-n4ccc5ccccc54)s3)CC2)cc1 | 0.0% | 89.1µM* | -3.5% | -17.7% | ·
O=C(c1ccco1)N1CCN(C(=O)c2ccc(COc3ccc4c(c3)CCC4)o2)CC1 | 89.1µM* | ? | ? | -4.9% | -5.0%[57.1 µM]
COc1cccc(NC(=O)Nc2cc(-c3cn4cccnc4n3)ccc2C)c1 | 7.94µM* | 7.4% | -27.9% | -4.3% | ·
CCCC1=NN2C(=N)/C(=C\c3ccc(SCc4ccco4)o3)C(=O)N=C2S1 | 12.6µM* | 20µM* | 3.55µM* | 28.2µM* | 39.8µM*
COc1cccc2c1Oc1ncccc1N(c1ccc(C(=O)NCc3cccc(C)c3)s1)C2 | 26.5% | 89.1µM* | -13.0% | ? | ·
O=C(CCl)N(Cc1cc(=O)[nH]c2ccccc12)c1ccccc1 | 29.2% | ? | 50.1µM* | -2.5% | -3.9%
CCOC(=O)c1nn(-c2ccc(OCC)cc2)c(C)c1C(C)=O | 14.3% | 27.1% | 89.1µM* | -4.2% | -5.0%[11.6 µM]
Cc1ccc(NC(=S)NC(=O)c2sc3ccccc3c2Cl)c(C(=O)O)c1 | 20µM* | · | · | · | ·
CCOC(=O)c1cnc2nc(NCc3ccc(OC)c(OC)c3)[nH]n2c1=O | 35.5µM* | ? | 20µM* | -2.6% | -10.4%[57.1 µM]
COc1ccc(CCC(C)N2CCC(Oc3ccc(C(=O)N4CCCC4)cc3)CC2)cc1 (stereo unspecified) | -3.3% | 89.1µM* | -13.3% | -3.3% | 2.4%[11.6 µM]
COc1ccc(OC)c(N(C)S(=O)(=O)c2ccc3c(c2)NC(=O)CC(=O)N3)c1 | 23.7% | 30.5% | -12.4% | 2.2% | ·
O=c1c(O)c(-c2ccc(O)c(O)c2)oc2ccccc12 | · | · | · | 0.355µM* | ·
SMILES | Pol beta inh | POLI inh | Pol eta inh | POLK inh | WRN inhibitor
Cc1ccc2c(Cl)cc(Cl)c(OCC(=O)NCc3ccco3)c2n1 | 12.6µM* | · | · | · | ·
C[C@H]1c2cccc(O)c2C(O)=C2C(=O)[C@]3(O)C(O)=C(C(N)=O)C(=O)C(N(C)C)[C@@H]3[C@@H](O)C21 (stereo partly specified) | 18.0%[57.1 µM] | 7.8%[58.9 µM] | -1.5%[57.1 µM] | · | ·
O=C(NCc1ccc(F)cc1)c1c(O)c2cccc3c2n(c1=O)CCC3 | 25.8% | -3.6% | -2.0% | -7.7% | -3.4%
COc1ccc(CCNC(=O)c2ccc(N3CCCCS3(=O)=O)cc2)cc1OC | ? | 79.4µM* | 1.6% | -34.8% | -13.0%
CCCCc1ccc(NC(=O)COC(=O)c2ccccc2OCC(=O)Nc2ccc(Br)cc2)cc1 | · | 7.0% | · | -12.9% | ·
Cc1ccc2c(c1)N(C)/C(=C/c1cccc[n+]1C)S2 | ? | ? | -7.8% | -18.1% | 0.7%[11.6 µM]
Cc1ccc(CN(C(=O)c2ccccc2F)c2ccccn2)o1 | 56.2µM* | 79.4µM* | -23.3% | ? | ·
CC1=C(C(N)=O)C(c2cccs2)n2nc(-c3cccc(C)c3)nc2N1 (stereo unspecified) | 25.6% | 11.3% | 6.6% | -9.4% | -3.3%
CCOC(=O)C1=C(CS(=O)(=O)c2ccc(C(C)(C)C)cc2)NC(=O)NC1c1cccc(OC)c1 (stereo unspecified) | 0.2% | ? | -5.0% | -7.4% | ·
CCOc1ccccc1NC(=O)CSc1ccc(-c2ccco2)nn1 | ? | 56.2µM* | ? | -23.3% | -14.5%[11.6 µM]
Cc1csc2nc(COC(=O)c3ccc(NC(=O)c4ccccc4Br)cc3)cc(=O)n12 | 24.4% | -3.8% | -10.7% | -7.1%[60.1 µM] | ·
Cc1ccc(-c2cn3cccnc3n2)cc1NC(=O)Nc1ccc(F)cc1 | -0.6% | 25.4% | -9.9% | 4.2% | ·
Nc1ccc(C(=O)O)c(O)c1 | -13.0% | -12.9% | -13.4% | -12.8% | -8.7%
CCOc1cc(/C=N/Nc2nnc(C)n2N)ccc1OC(C)=O | ? | 2.82µM* | -15.5% | -25.5% | -4.5%
CC(C)=CCC/C(C)=C/CC/C(C)=C/CC/C(C)=C/C(=O)O | · | · | · | -8.1%[60.1 µM] | ·
CCSC1=N/C(=C\c2ccc(-c3ccccc3[N+](=O)[O-])o2)C(=O)S1 | -16.1% | 5.7% | -4.6% | 0.7% | -15.3%
CS(=O)(=O)N1CCN(c2nc(-c3cccs3)nc3ccccc23)CC1 | · | -9.8% | · | -2.3% | ·
CCCCCCCCCCC/C=C\C(C)(C)/C=C\CCCC(=O)O | 31.6µM* | 28.2µM* | 28.2µM* | 26.7µM*! | ·
O=C(Oc1cc(=O)oc2c1c(=O)n1c3c(cccc23)CC1)c1ccccc1 | 39.8µM* | ? | -11.6% | -8.1% | -24.6%
CCOC(=O)COc1ccccc1/C=C\[N+](=O)[O-] | -1.5% | -21.6% | -12.6% | -8.1% | 31.6µM*
CC(C)=C1C(=O)NN(c2ccc(F)c(Cl)c2)C1=O | ? | ? | -7.5% | 25.1µM* | ?
COc1cc(NC(=O)CCc2c(C)nc3c4c(C)cc(C)nc4nn3c2C)cc(OC)c1 | ? | -19.3% | ? | 0.1% | ·
C=C(Br)COC(c1ccco1)[C@H](Cc1ccccc1)NC(=O)OC(C)(C)C (stereo partly specified) | · | 16.6% | · | -14.7% | ·
O=C(Nc1cccc2ccccc12)c1cnn2c1NC(=C1CC1)C=C2C(F)F | · | 2.1% | · | 0.1% | ·
COc1ccc(/C=N\NC(=O)c2cc(O)c(O)c(O)c2)cc1COc1ccc(C(=O)OCC(C)C)cc1 | 1.41µM* | 5.4% | ? | 7.9% | -6.2%[11.6 µM]
CC(C)C[C@H](NC(=O)[C@H](Cc1ccccc1)NC(=O)[C@@H]1CCCN1C(=O)[C@H](CC(=O)O)NC(=O)[C@@H]1CCC(=O)N1)C(=O)N[C@@H](CCCN=C(N)N)C(=O)N[C@@H](Cc1ccccc1)C(N)=O | · | · | · | 9.3%[60.1 µM] | ·
